# Records with an inconclusive call do not appear. Calls of active or inactive are those of the source. Rule for the calls, unless noted: active = hit-call score of the fitted dose curve at least 0.9, where 1 is the maximum; inconclusive = response in the unintended direction; inactive = score below 0.9.
# Columns and labels:
# [1] = biological target: human CYP2C9, CYP2C9 (gene 1559) (UniProt P11712); assay: NVS_ADME_hCYP2C9: NovaScreen (NVS) CYP450-related Enzyme Activity (ADME) Assay for human CYP2C9 (AID 2283108)
# Experimental: (§1) NVS_ADME_hCYP2C9 is a biochemical, single-readout assay that uses extracted gene-proteins from SF9 in a cell-free assay. Measurements were taken 0.75 hour after chemical dosing in a 96-well plate.NVS_ADME_hCYP2C9 is one of one assay component(s) measured or calculated from the NVS_ADME_hCYP2C9 assay. It is designed to make measurements of enzyme activity, a form of enzyme reporter, as detected with fluorescence intensity signals by Fluorescence technology.Data from the assay component NVS_ADME_hCYP2C9 was analyzed into 1 assay endpoint. This assay endpoint, NVS_ADME_hCYP2C9, was analyzed in the positive analysis fitting direction relative to Acetonitrile as the negative control and baseline of activity. Using a type of enzyme reporter, loss-of-signal activity can be used to understand changes in the enzymatic activity as they relate to the gene CYP2C9. Furthermore, this assay endpoint can be referred to as a primary readout, because this assay has produced multiple assay endpoints where this one serves a enzymatic activity function. To generalize the intended target to other relatable targets, this assay endpoint is annotated to the cyp intended target family, where the subfamily is xenobiotic metabolism. […]
# [2] = biological target: Cytochrome P450 3A4 (Homo sapiens) (UniProt P08684); assay: NVS_ADME_hCYP3A4: NovaScreen (NVS) CYP450-related Enzyme Activity (ADME) Assay for human CYP3A4 (AID 2283110)
# Procedure, shortened: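 Cell-free recombinant enzyme expressed in insect cells; fluorescent substrate turnover read after 0.33 h, acetonitrile as negative control. Primary screen in duplicate at 10 uM, actives then tested in concentration series.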
# [3] = biological target: human CYP4F12, CYP4F12 (gene 66002) (UniProt Q9HCS2); assay: NVS_ADME_hCYP4F12: NovaScreen (NVS) CYP450-related Enzyme Activity (ADME) Assay for human CYP4F12 (AID 2283111)
# Procedure, shortened: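 Cell-free fluorescence assay of recombinant human CYP4F12 activity on a specific substrate, read 0.5 h after dosing. Primary screen in duplicate at 10 uM, then concentration series for actives; loss of signal fitted against acetonitrile negative control.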
# [4] = biological target: rat CYP2A1, Cyp2a1 (gene 24894) (UniProt P11711); assay: NVS_ADME_rCYP2A1: NovaScreen (NVS) CYP450-related Enzyme Activity (ADME) Assay for rat CYP2A1 (AID 2283114; active = hit-call score of the fitted dose curve at least 0.9, where 1 is the maximum; inactive = score below 0.9)
# Procedure, shortened: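 Recombinant rat CYP2A1, cell-free, fluorogenic substrate turnover read by fluorescence intensity 0.75 h after dosing. Primary screen at 10 uM in duplicate; actives rerun as concentration-response up to 20 uM; loss of signal versus acetonitrile control.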
# rat CYP3A1, gene 25642 = assay: NVS_ADME_rCYP3A1: NovaScreen (NVS) CYP450-related Enzyme Activity (ADME) Assay for rat CYP3A1 (AID 2283126)
# Experimental: as §1, with “NVS_ADME_rCYP3A1” for “NVS_ADME_hCYP2C9”, “gene-proteins” for “gene-proteins from SF9”, “0.5” for “0.75”, “plate.NVS_ADME_rCYP3A1” for “plate.NVS_ADME_hCYP2C9”, “NVS_ADME_rCYP3A1,” for “NVS_ADME_hCYP2C9,”, “Cyp3a23/3a1.” for “CYP2C9.”
# [5] = biological target: rat CYP1A2, Cyp1a2 (gene 24297) (UniProt P04799); assay: NVS_ADME_rCYP1A2: NovaScreen (NVS) CYP450-related Enzyme Activity (ADME) Assay for rat CYP1A2 (AID 2283115)
# Experimental: as §1, with “NVS_ADME_rCYP1A2” for “NVS_ADME_hCYP2C9”, “gene-proteins” for “gene-proteins from SF9”, “1” for “0.75”, “plate.NVS_ADME_rCYP1A2” for “plate.NVS_ADME_hCYP2C9”, “NVS_ADME_rCYP1A2,” for “NVS_ADME_hCYP2C9,”, “Cyp1a2.” for “CYP2C9.”
# [6] = biological target: rat CYP2A2, Cyp2a2 (gene 24895) (UniProt P15149); assay: NVS_ADME_rCYP2A2: NovaScreen (NVS) CYP450-related Enzyme Activity (ADME) Assay for rat CYP2A2 (AID 2283116)
# Experimental: as §1, with “NVS_ADME_rCYP2A2” for “NVS_ADME_hCYP2C9”, “gene-proteins” for “gene-proteins from SF9”, “0.2” for “0.75”, “plate.NVS_ADME_rCYP2A2” for “plate.NVS_ADME_hCYP2C9”, “NVS_ADME_rCYP2A2,” for “NVS_ADME_hCYP2C9,”, “Cyp2a2.” for “CYP2C9.”
# [7] = biological target: rat CYP2C11, Cyp2c11 (gene 29277) (UniProt P08683); assay: NVS_ADME_rCYP2C11: NovaScreen (NVS) CYP450-related Enzyme Activity (ADME) Assay for rat CYP2C11 (AID 2283118)
# Procedure, shortened: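 Cell-free recombinant rat enzyme with fluorescent substrate; readout 0.33 h after dosing, loss of signal versus acetonitrile control. Initial duplicate single-point at 10 uM; actives rerun in concentration series.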
# [8] = biological target: rat CYP2C13, Cyp2c13 (gene 171521) (UniProt P20814); assay: NVS_ADME_rCYP2C13: NovaScreen (NVS) CYP450-related Enzyme Activity (ADME) Assay for rat CYP2C13 (AID 2283121)
# Procedure, shortened: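 Recombinant rat CYP2C13 with fluorogenic substrate, 0.75 h cell-free incubation; primary screen in duplicate at 10 uM, actives followed in concentration series. Fluorescence loss relative to acetonitrile control indicates inhibition.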
# human CYP2C9, CYP2C9 (gene 1559), sequence (P11712 whole entry, looked up): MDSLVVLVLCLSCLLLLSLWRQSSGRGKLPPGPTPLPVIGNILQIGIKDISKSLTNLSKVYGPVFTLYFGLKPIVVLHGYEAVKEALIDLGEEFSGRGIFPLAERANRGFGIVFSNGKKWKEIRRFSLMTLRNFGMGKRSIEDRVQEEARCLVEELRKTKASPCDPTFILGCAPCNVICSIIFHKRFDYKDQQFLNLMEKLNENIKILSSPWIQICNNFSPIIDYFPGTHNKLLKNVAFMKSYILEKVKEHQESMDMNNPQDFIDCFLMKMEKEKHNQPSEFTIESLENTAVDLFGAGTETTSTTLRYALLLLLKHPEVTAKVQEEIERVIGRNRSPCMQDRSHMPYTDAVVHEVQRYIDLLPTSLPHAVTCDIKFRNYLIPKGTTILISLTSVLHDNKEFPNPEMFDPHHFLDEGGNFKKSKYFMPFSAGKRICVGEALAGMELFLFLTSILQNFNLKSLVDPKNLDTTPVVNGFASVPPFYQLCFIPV
# human CYP4F12, CYP4F12 (gene 66002), sequence (Q9HCS2 whole entry, looked up): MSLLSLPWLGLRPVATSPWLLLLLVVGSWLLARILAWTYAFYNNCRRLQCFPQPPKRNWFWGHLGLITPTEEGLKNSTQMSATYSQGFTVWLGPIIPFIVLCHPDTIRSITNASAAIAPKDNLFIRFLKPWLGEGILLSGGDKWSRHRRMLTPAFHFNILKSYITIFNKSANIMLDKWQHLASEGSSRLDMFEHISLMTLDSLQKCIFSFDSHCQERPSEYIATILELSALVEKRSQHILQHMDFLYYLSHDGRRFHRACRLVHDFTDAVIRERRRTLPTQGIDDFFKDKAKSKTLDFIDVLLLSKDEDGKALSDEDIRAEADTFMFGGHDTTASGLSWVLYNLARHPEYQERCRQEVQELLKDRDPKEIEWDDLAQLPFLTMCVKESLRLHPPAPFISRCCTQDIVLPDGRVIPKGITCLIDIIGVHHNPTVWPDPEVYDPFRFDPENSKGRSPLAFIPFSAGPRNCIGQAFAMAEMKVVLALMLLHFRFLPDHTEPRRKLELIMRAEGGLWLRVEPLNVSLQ
# rat CYP2A2, Cyp2a2 (gene 24895), sequence (P15149 whole entry, looked up): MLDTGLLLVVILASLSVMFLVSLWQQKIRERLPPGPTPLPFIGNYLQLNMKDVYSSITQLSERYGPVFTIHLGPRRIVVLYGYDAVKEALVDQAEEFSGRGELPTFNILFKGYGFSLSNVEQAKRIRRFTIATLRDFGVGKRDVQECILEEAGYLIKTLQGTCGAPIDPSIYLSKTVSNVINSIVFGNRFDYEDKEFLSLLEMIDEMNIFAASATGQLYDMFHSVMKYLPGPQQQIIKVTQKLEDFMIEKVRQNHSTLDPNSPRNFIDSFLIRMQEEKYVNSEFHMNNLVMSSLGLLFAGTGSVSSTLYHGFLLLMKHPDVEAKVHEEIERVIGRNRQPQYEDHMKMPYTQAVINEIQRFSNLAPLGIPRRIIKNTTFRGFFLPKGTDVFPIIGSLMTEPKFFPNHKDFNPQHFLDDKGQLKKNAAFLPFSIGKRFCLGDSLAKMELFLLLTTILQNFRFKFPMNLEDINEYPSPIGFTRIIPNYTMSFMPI
# rat CYP1A2, Cyp1a2 (gene 24297), sequence (P04799 whole entry, looked up): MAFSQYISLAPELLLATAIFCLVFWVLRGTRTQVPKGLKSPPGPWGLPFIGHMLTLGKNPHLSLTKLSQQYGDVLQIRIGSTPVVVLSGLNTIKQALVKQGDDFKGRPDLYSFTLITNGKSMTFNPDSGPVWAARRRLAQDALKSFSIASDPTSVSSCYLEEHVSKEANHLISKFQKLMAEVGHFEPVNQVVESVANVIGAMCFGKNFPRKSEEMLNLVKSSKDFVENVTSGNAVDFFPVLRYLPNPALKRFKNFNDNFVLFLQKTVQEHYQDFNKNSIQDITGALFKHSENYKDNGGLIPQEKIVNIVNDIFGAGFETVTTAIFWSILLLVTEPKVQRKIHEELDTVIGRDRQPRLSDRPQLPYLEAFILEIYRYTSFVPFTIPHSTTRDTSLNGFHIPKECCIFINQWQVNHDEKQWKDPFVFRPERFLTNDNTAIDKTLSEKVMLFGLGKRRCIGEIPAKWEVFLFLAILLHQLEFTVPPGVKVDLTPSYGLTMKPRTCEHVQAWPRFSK
# Cytochrome P450 3A4 (Homo sapiens), sequence (P08684 whole entry, looked up): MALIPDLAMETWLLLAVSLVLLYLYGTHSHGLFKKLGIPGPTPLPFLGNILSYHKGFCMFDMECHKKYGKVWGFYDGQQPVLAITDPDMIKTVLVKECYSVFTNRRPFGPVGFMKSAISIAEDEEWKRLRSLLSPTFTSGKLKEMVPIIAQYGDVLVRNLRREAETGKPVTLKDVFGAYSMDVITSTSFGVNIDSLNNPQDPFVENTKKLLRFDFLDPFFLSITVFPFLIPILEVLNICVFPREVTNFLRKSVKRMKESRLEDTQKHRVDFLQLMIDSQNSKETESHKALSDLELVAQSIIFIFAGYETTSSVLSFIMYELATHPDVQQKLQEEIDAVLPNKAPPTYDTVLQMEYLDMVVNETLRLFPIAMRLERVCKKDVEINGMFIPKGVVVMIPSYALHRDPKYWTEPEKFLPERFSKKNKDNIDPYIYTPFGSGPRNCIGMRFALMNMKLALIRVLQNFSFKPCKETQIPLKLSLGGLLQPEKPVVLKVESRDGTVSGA
# rat CYP2C11, Cyp2c11 (gene 29277), sequence (P08683 whole entry, looked up): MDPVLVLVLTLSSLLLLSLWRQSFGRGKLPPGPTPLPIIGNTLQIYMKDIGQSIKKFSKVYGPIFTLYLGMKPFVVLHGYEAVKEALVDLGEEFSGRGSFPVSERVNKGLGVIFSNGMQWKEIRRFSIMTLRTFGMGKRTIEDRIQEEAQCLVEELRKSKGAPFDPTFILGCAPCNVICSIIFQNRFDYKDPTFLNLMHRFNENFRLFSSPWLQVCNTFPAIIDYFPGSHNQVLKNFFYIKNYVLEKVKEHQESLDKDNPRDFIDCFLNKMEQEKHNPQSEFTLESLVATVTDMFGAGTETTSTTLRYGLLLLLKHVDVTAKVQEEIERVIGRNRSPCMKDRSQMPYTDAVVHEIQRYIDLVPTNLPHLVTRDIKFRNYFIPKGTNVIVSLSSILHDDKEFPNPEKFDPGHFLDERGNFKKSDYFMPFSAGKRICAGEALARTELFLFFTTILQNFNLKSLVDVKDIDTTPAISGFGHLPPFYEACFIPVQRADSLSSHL
# rat CYP2A1, Cyp2a1 (gene 24894), sequence (P11711 whole entry, looked up): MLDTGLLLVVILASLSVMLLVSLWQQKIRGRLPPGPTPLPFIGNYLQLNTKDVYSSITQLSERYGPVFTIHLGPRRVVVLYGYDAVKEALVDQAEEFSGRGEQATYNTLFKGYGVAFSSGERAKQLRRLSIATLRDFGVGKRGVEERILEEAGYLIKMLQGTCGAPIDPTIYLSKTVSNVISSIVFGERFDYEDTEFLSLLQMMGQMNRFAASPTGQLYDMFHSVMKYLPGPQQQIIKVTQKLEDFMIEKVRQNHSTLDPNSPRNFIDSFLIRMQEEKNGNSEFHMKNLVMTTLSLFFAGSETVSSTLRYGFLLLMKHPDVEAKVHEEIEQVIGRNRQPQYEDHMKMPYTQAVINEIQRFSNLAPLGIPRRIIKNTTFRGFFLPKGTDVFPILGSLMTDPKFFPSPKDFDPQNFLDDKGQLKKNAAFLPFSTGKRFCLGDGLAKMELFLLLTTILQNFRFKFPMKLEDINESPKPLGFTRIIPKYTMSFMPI
# rat CYP2C13, Cyp2c13 (gene 171521), sequence (P20814 whole entry, looked up): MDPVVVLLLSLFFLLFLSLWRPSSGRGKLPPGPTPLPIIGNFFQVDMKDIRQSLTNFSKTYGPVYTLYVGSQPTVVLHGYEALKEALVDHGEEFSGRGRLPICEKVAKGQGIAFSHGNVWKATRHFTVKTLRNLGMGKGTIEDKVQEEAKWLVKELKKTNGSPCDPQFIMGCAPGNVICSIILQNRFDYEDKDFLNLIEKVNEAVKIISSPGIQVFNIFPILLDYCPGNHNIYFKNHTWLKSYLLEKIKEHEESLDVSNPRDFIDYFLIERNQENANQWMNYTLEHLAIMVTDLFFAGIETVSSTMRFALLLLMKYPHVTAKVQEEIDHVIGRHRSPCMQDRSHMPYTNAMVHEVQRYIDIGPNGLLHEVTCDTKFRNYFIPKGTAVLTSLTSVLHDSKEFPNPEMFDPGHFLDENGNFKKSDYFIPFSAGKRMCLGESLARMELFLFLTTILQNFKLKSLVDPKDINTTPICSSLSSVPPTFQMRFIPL
structure (smiles),measurement,setting,value
Cc1cc(C(C)(C)c2ccc(O)c(C)c2)ccc1O,AC50,[1],942 nM (active)
same,outcome,[2],inactive
Oc1ccc(Cc2ccc(O)cc2)cc1,AC50,[1],321 nM (active)
Oc1cc(Cl)c(Cl)cc1Cl,AC50,[3],605 nM (active)
COC(=O)Nc1cccc(OC(=O)Nc2cccc(C)c2)c1,AC50,[4],3460 nM (active)
same,AC50,"rat CYP3A1, gene 25642",11400 nM (active)
CC(C)(c1ccccc1)c1cc(-n2nc3ccccc3n2)c(O)c(C(C)(C)c2ccccc2)c1,outcome,[5],inactive
O=C(O)COc1ccc(Cl)cc1,outcome,[6],inactive
CC1(C)[C@H](C(=O)O[C@H](C#N)c2cccc(Oc3ccccc3)c2)[C@@H]1/C=C(\Cl)C(F)(F)F,outcome,[7],inactive
same,outcome,[8],inactive
same,outcome,"rat CYP3A1, gene 25642",inactive

# Source: PubChem BioAssay (EPA / NIEHS)
